A selection: hits, their analogues and other compounds. The true share with any hit is near 11%.
HCV inh – HCV inhibition; Potency, µM (doses to about 41.8 µM), inactives show at the highest dose activity change, negative = inhibition, most hits filed as inhibitors; 340,000 tested, 3.4% active; Huh7.5.1 HCVcc-Cre infection, luciferase reporter, 44 h
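Luciferase read-out (15 sec integration) after a 15 min room-temperature substrate step quantifies HCVcc-Cre infection. Cells, 1,000 per well, had compound added 4 h post-plating, then virus at ~0.5 moi, and were cultured 44 h.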
Pf growth 48h – P. falciparum growth inhibition at 48 hours (one generation); P. falciparum luciferase growth in erythrocytes, 48 h; Potency, µM (series often up to 28.7 µM), for the others: top-dose activity change, negative = inhibition, actives largely listed as inhibitors; 310,000 tested, 5.9% active; AID 504832
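A one-generation exposure of luciferase-tagged malaria parasites in RPMI 1640/Albumax erythrocyte culture, 37 C and 5% CO2. Inhibition is inferred from decreased luminescence after adding detection reagent.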
Pf growth 96h – P. falciparum growth inhibition at 96 hours; P. falciparum luciferase reporter growth, 96 h; Potency, µM (series often up to 28.7 µM), for inactives: at the top dose activity change, negative = inhibition, usual class: inhibitors; 320,000 tested, 6.9% active; AID 504834
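Parasite growth measured via integrated firefly luciferase reporter in P. falciparum. Infected erythrocytes at 2% hematocrit, 0.05% parasitemia final were treated 96 hours at 37 C under 5% CO2, and luminescence was read.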
AMA1 RON2 block – AMA1-RON2 (P. falciparum) interaction inhibition; AlphaScreen AMA1-biotinylated RON2 peptide binding; Potency, µM (top dose mostly 58.2 µM), inactives show top-dose activity change, negative = inhibition, actives largely listed as inhibitors; 360,000 tested, 0.2% active; AID 720542;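 further: 0% = vehicle wells and -100% = peptide control; nearly all actives have a fitted effect of over 45% in size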
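AMA1 (3D7) with his tag at 25 nM final met compounds first, then biotinylated RON2 peptide at 25 nM; detection used donor plus acceptor beads, 10 µg/mL apiece, read by AlphaScreen after 30 min at room temperature.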
* = called active by the depositor; ? = inconclusive; nt = no result given; [ ] = remark or other dose. The call rests on the fitted dose curve; in most records, active means well fitted curve in the direction sought with a large enough effect; inconclusive means small, poorly fitted or top-dose-only effect, or another doubt; inactive means no such curve, though single readings can be large; an effect the other way counts as inactive or inconclusive. Unless noted, on the % scale 0 is the no-effect control and ±100 the full control effect; potency means the concentration at half of the fitted maximal effect.

SMILES	HCV inh	Pf growth 48h	Pf growth 96h	AMA1 RON2 block
Cc1cc(=O)oc(C)c1C(=O)NCCCN1CCN(c2ccc(F)cc2)CC1	-7.9%	?	0.738µM*	9.8%
O=C(NCc1ccccc1)c1ccc(C(=O)NCc2ccccc2)cc1	-1.0%	nt	nt	22.6%
O=c1[nH]c(=S)[nH]c2c1C(c1ccc(Br)cc1)c1c([nH]c(=S)[nH]c1=O)O2	15.1%	29.7%	5.6%	35.5µM*
CCn1cc(C(=O)NCC(OC)OC)c(=O)c2cc(S(=O)(=O)N3CCC(C)CC3)ccc21	-3.3%	-2.0%	?	-3.5%
COc1ccc(-c2cc(C(=O)Nc3cccc(S(=O)(=O)NCc4ccco4)c3)c3ccccc3n2)cc1OC	?	2.08µM*	?	-1.1%
O=C(COc1ccc(Cl)cc1)Nc1cnn(Cc2c(Cl)cccc2Cl)c1	?	-23.9%	?	-10.4%
COC(=O)Nc1c(-c2ccccc2)nc2ccc(Cl)cn12	8.2%	1.9%	?	11.2%
CC(C)(C)c1ccc2c(c1)OC(C(=O)N/N=C\c1ccncc1)CO2 (stereo unspecified)	-3.7%	-23.9%	22.1%	9.5%
CCCCn1c(NC(C)CC)nc2c1c(=O)[nH]c(=O)n2C (stereo unspecified)	8.3%	?	4.65µM*	0.0%
Cc1ccc2cc(COC(=O)C3CCCO3)c(=O)[nH]c2c1 (stereo unspecified)	4.5%	19.4%	36.7%	-1.0%
CCCN(c1ccccc1F)S(=O)(=O)c1cc(-c2cc(C)no2)ccc1OC	?	?	14.7µM*	-11.0%
COC(=O)CCCC1=CC2=CC(=O)C(C)(OC(=O)c3cccs3)C(=O)C2=CN1Cc1ccco1 (stereo unspecified)	-12.1%[8.37 µM]	?	?	-16.4%
Cc1cc(C)nc(/N=C(\N)Nc2ccc(C(C)C)cc2)n1	11.2µM*	?	11.7µM*	-19.9%
CC(C)(C)NC(=S)N/N=C/c1c(Cl)cccc1Cl	-19.5%	3.7µM*	2.94µM*	67.9%
C=CCCCCCCCCC(=O)Nc1ncccn1	2.4%	5.6%	20.5%	7.9%
COc1nc(N/N=C/c2ccc(-c3ccccc3[N+](=O)[O-])o2)nc(N2CCOCC2)n1	11.2µM*	13.8%	?	19.5%
O=C(NCCCN1CCc2ccccc2C1)C1CCN(c2nnc(-n3cccc3)s2)CC1	?	4.15µM*	?	-3.6%
CCCCCCn1c(SCCCC)nc2c1c(=O)[nH]c(=O)n2C	10.3%	?	3.29µM*	-1.9%
Cc1ccc(C)c(Cn2nnc3c(=O)[nH]c(C4CCN(C(=O)c5cccs5)CC4)nc32)c1	-8.0%	nt	-22.8%	-7.2%
O=C(CC1SC(=Nc2ccccc2)N(CCc2ccccn2)C1=O)Nc1ccc(F)cc1 (stereo unspecified)	-6.7%	?	4.65µM*	16.9%
COc1ccc2c(c1)S(=O)(=O)c1ccccc1N2	-4.5%	13.8%	29.7%	-9.7%
COc1ccc(-c2ccc(-c3nc4ccc(C)cn4c3NC3CCCCC3)cc2OC)cc1	?	11.7µM*	11.7µM*	-23.9%
COc1ccc(S(=O)(=O)Nc2noc3ccccc23)cc1OC	12.2%	-3.8%	-15.4%	43.7%
CCOC(=O)C1=C(CC)Nc2ccccc2N=C1NC(=O)c1cc(S(=O)(=O)N2CCOCC2)ccc1C	-4.4%	nt	nt	-4.3%
COc1cc(C(=O)COC(=O)c2cc([N+](=O)[O-])ccc2N2CCOCC2)ccc1OC(F)F	1.12µM*	?	?	-9.9%
SMILES	HCV inh	Pf growth 48h	Pf growth 96h	AMA1 RON2 block
NS(=O)(=O)c1ccc(N/C=C\C(=O)c2cccc3ccccc23)cc1	-28.9%	3.4%	?	-11.2%
COc1ccc(-c2cc([N+](=O)[O-])ccc2OCC(=O)N(C)CC(=O)Nc2ccc(C)cc2)cc1	?	6.57µM*	9.28µM*	-14.0%
CCOc1ccccc1NC(=O)c1cc(S(=O)(=O)N2CCOCC2)ccc1C	9.6%	-10.1%	11.7µM*	2.9%
O=c1c(C(c2ccc(O)cc2)c2c(O)nc3n(c2=O)CCS3)c(O)nc2n1CCS2	14.6%	-6.0%	-0.6%	-7.9%
CC(=O)NC(c1ccco1)c1cc(F)c2cccnc2c1O (stereo unspecified)	nt	4.15µM*	?	nt
OC(CNCCNc1ncccc1C(F)(F)F)COc1ccc(F)cc1 (stereo unspecified)	8.4%	?	?	10.9%
O=C(CCCc1c[nH]c2ccccc12)N[C@@H](Cc1c[nH]c2ccccc12)C(=O)O	-3.5%	9.28µM*	8.28µM*	11.8%
COc1cc2cc(C(c3nnnn3Cc3ccc(F)cc3)N3CCCCCC3)c(=O)[nH]c2cc1OC (stereo unspecified)	3.7%	?	?	-4.6%
COc1ccc(NC(=O)c2cc(-c3ccccn3)nc3ccccc23)c(OC)c1	?	nt	nt	-20.5%
Cc1ccc(-c2oc3ccccc3c(=O)c2O)cc1	5.8%	3.7µM*	35.1%	42.3%
Cc1ccc(OCC(=O)NNC(=O)c2cc3ccccc3o2)cc1	5.3%	-11.5%	?	-7.5%
COc1ccccc1N1CCN(c2nc(C)nc3c2oc2ccccc23)CC1	3.55µM*	?	7.5%	?
O=c1c(Cc2ccc(Cl)cc2Cl)c(O)ccn1CCCN1CCOCC1	15.5%	-11.5%	10.1%	0.0%
O=[N+]([O-])c1ccc2c(c1)C(N1CCN(CCO)CC1)Cc1ccc(F)cc1S2 (stereo unspecified)	nt	nt	nt	-12.0%
Cc1[nH]c(=O)[nH]c(=O)c1S(=O)(=O)N1CCC(C(=O)N2CCN(c3cccc(C(F)(F)F)c3)CC2)CC1	?	10.4µM*	18.2%	-10.0%
Cn1c(-c2c(N)n(CCc3ccccc3)c3nc4ccccc4nc23)nc2ccccc21	?	nt	5.22µM*	120.8%
COc1ccccc1NS(=O)(=O)c1cccc(NC(=O)C2CC2)c1	1.1%	?	?	4.7%
Cc1cc(-c2ccc(S(=O)(=O)N(C)Cc3ccccc3)cc2)on1	5.7%	-4.6%	?	2.0%
COc1ccc(-c2ccc(C#N)c(SCC(=O)Nc3sc4c(c3C#N)CCC4)n2)cc1	1.7%	15.3%	-7.5%	0.0%
COc1cc2c(c(O)c1OC)-c1c(cc(OC)c(OC)c1OC)C[C@@H](C)[C@@H](C)C2	-16.6%	13.1µM*	?	-8.3%
CCCCn1c(N)c(N(CC(C)C)C(=O)c2cc(-c3ccc(OC)c(OC)c3)nc3ccccc23)c(=O)[nH]c1=O	13.3%	1.31µM*	?	-4.1%
O=C1c2ccccc2C(=O)N1Cc1nc2ccccc2c(=O)n1-c1ccc(Br)cn1	15.6%	28.5%	7.38µM*	-7.7%
CC(=O)N/C(=N/c1nc(C)cc(C)n1)Nc1ccc(NC(C)=O)cc1	-1.2%	?	9.28µM*	5.5%
CCOc1ccc2c(c1)C(c1ccc(C)o1)=NNC(c1ccncc1)=N2	?	1.47µM*	3.1%	51.8%

High-throughput results from PubChem BioAssay.
